From PubChem BioAssay (NCATS) come the findings set out here.

Molecules are shown by their SMILES. Inconclusive results are not listed. A call without a number means that no potency is given here. Active and inactive are the calls of the source. The call rests on the fitted dose curve; in most records, active means well fitted inhibition curve with a large enough effect; inconclusive means small, poorly fitted or top-dose-only effect; inactive means flat fitted curve, though single readings scatter. Where a SMILES comes first, the peptide text is derived from it. [ ]: non-standard residue; d: D form. 2Abz = Nc1ccccc1C(=O)O
Potency means the concentration at half of the fitted maximal effect.

The nature of the test: P-glycoprotein substrates identified in KB-8-5-11 adenocarcinoma cell line, qHTS therapeutic library screen (AID 1346987). Further: nearly all actives have a fitted effect of over 65% in size. The following applies: KB-8-5-11 (P-gp overexpressing) viability, CellTiter-Glo, 72 h; series mostly up to 44.5 µM. The source says:
The ATP-binding cassette transporters P-glycoprotein (P-gp) is known to limit brain penetration of many chemotherapy drugs. […] As such, we developed a high-throughput screen (HTS) to identify substrates of P-gp from a series of chemical libraries including the National Center for Advancing Translational Sciences Pharmaceutical Collection NPC, 2,816 compounds), testing a total of 10,804 compounds, most of which have known mechanisms of action. We used the CellTiter-Glo viability assay to test library compounds against the parental KB-3-1 human cervical adenocarcinoma cell line and the colchicine-selected sub-line KB-8-5-11 that over-expresses P-gp. KB-8-5-11 cells were also tested in the presence of a P-gp inhibitor (tariquidar) to assess reversability of transporter-mediated resistance. Of the tested compounds, a total of 90 P-gp substrates were identified including 55 newly identified P-gp substrates. Substrates were confirmed using an orthogonal killing assay against HEK-293 cells transfected with P-gp. As exemplars, we confirmed that […] (cyclin-dependent kinase inhibitor); AT9283, (Janus kinase 2/3 inhibitor); ispinesib (kinesin spindle protein inhibitor); gedatolisib (PKI-587, phosphoinositide 3-kinase/mammalian target of rampamycin inhibitor); GSK-690693 (AKT inhibitor); and KW-2478 (heat shock protein 90 inhibitor) were substrates , and direct ATPase stimulation was assessed. ABCG2 was also found to confer high levels of resistance to AT9283, GSK-690693 and gedatolisib, while ispinesib, AT7519 and KW-2478 were weaker substrates.
The HeLa derivative cell line, KB-3-1, and its colchicine-selected, P-gp-overexpressing subline, KB-8-5-11 were maintained in DMEM with 10% FCS and Pen/Strep with glutamine at 37 degree C in 5% CO2. For KB-8-5-11 cells, colchicine was added to the medium at a concentration of 100 ng/mL. HEK-293 cells transfected with empty vector (pcDNA) or vector containing human ABCB1 (MDR-19) or ABCG2 (R-5) have been described previously (Robey, Lin, Qiu, Chan & Bates, 2011) and were maintained in EMEM supplemented with 10% FCS, Pen/Strep and glutamine with 2 mg/ml G418 to select for the expression of the transporter. Cultures were confirmed to be free of mycoplasma infection using the MycoAlert Mycoplasma Detection Kit (Lonza, Walkersville, MD). For the screen, assay medium was identical to culture medium except for KB-8-5-11 where colchicine was excluded from the medium.
All cell lines were plated into 1536-well plates at 500 cells/well in 5 uL media. Compounds were then pinned in dose-response using a 1536-head pin tool (Kalypsis, San Diego, CA) and plates were incubated at 37 degree C in 5% CO2 for an additional 72 h. CellTiter-Glo reagent (Promega) was dispensed into the wells, incubated for 5 min and luminescence was read on a ViewLux instrument (Perkin-Elmer). Cytotoxic compounds were defined as those that yielded a curve class of -1.1, -1.2, -2.1, -2.2, -2.3, or -2.4, a maximum response of >50% and an AC50 of < 10 uM. Cherry-picked hits from screening analysis were tested with both the KB pair of cell lines, and the pcDNA (empty vector control) and MDR-19 (P-gp overexpressing) pair were tested, in the absence and presence of tariquidar.
(In qHTS, concentration-response curves come from the screen itself.)
As for `COC1CC(=O)CCC(C)OC(=O)CC1O` (stereo not given), the Potency result was “inactive”. Take `COC1=CC(=O)C[C@@H](C)[C@]12Oc1cc(OC)cc(OC)c1C2=O`: the Potency result was “inactive”. The same measure, in the same setting: with `COc1ccc(C)c2sc(NC(=O)c3ccncc3)nc12` the entry was “inactive”. As to `COc1cc([C@@H]2Oc3c(OC)cc(CCCO)cc3[C@@H]2CO[C@@H]2O[C@H](CO)[C@@H](O)[C@H](O)[C@H]2O)ccc1O`, the Potency result is “inactive”. `C=CC1(C)CC(OC(=O)C(=C)C(O)COC(C)=O)C(C(=C)C(=O)OC)C(O)C1C(=C)CO` (stereo not given): the Potency entry is “inactive”.

On to `COC(=O)[C@H]1[C@H]2C[C@@H]3c4[nH]c5ccccc5c4CCN3C[C@H]2C[C@@H](OC(=O)c2cc(OC)c(OC)c(OC)c2)[C@@H]1OC`, for which the Potency was 4.11 µM (active). For the compound `CC(C)(OC1OC(CO)C(O)C(O)C1O)C1CCC(O)(CO)C2CC(O)C(C)(O)C2C1` (stereo not given), the Potency result was “inactive”. Turning to `CCC(C)C1NC(=O)C2CCCN2C(=O)C(C(C)C)NC(=O)c2ccccc2NC(=O)C(Cc2ccc(O)cc2)NC(=O)C(C)NC(=O)C(C(C)O)NC1=O` (stereo not given) (cyclo([2Abz]VPITAY); configuration not given here), the Potency result was “inactive”. Regarding `CC1=C2C3OC(=O)C(C)C3(O)CCC2(C)CCC1=O` (stereo not given), the Potency result is “inactive”. On to `C[C@]1(O)CC[C@@H]2C(C(=O)O)=CO[C@@H](O[C@@H]3O[C@H](COC(=O)c4ccc(O)cc4)[C@@H](O)[C@H](O)[C@H]3O)[C@@H]21`, for which the Potency result is “inactive”.

`COC(=O)c1ccc(O[C@@H]2O[C@H](CO)[C@@H](O)[C@H](O)[C@H]2O)c(OC)c1`: the Potency result is “inactive”. Turning to `O=C(CCCCc1ccc2ccccc2c1)C(F)(F)F`, the Potency result is “inactive”. The same measure, in the same setting: the result for `CCCCCCCCCCCC[n+]1ccc2ccccc2c1` reads “inactive”; that for `O=c1c2ccccc2nc2n1CCC2O` (stereo not given), “inactive”.

With `CC(C)C1=CCC(C)(O)C(OC2OC(CO)C(O)C(O)C2O)C1` (stereo not given), the Potency entry was “inactive”. With `O=C(CCO[C@@H]1O[C@H](CO)[C@@H](O)[C@H](O)[C@H]1O)c1ccc(O)cc1`, the Potency entry was “inactive”. Regarding `CNC(=O)[C@H]1O[C@@H](n2cnc3c(NCc4ccc(N)c(I)c4)ncnc32)[C@H](O)[C@@H]1O`, the outcome was “inactive [at 9.29 µM]”. For `CC1CC(O)C2(C)C(C(=O)O)=CCCC2C1(C)CCc1ccoc1` (stereo not given), the Potency entry is “inactive”. As for `CC(C)CC(=O)OC[C@H]1O[C@@](COC(=O)CC(C)C)(O[C@H]2O[C@H](CO)[C@@H](O)[C@H](O)[C@H]2OC(=O)CC(C)C)[C@@H](OC(=O)CC(C)C)[C@@H]1O`, the Potency result is “inactive”. Take `CC1CCC2C(C)(C)CC(C)(CO)C2(O)C1C(=O)O` (stereo not given): the Potency result was “inactive”. Regarding `CC1(C)CCCC2(C)C(CO)C3CCC2C31` (stereo not given), the Potency entry was “inactive”. Still for that read-out and setting: with `OC[C@H]1O[C@@H](Oc2cc(O)cc(-c3cc4ccc(O)cc4o3)c2)[C@H](O)[C@@H](O)[C@@H]1O` the entry was “inactive”. As for `C/C=C(\C)C(=O)O[C@H]1[C@H](O)[C@]2(COC(C)=O)[C@H](O)C[C@]3(C)C(=CCC4[C@@]5(C)CC[C@H](O[C@@H]6O[C@H](C(=O)O)[C@@H](O[C@@H]7O[C@H](CO)[C@@H](O)[C@H](O)[C@H]7O)[C@H](O)[C@H]6O[C@@H]6O[C@H](CO)[C@@H](O)[C@H](O)[C@H]6O)[C@](C)(CO)C5CC[C@]43C)[C@@H]2CC1(C)C` (stereo not given in full), the activity change, negative = cytotoxicity is 3.98% [at 9.29 µM] (inactive). For the compound `COc1cc(C(=O)OC[C@H]2O[C@H](O[C@@]3(CO)O[C@@H](CO)[C@H](O)[C@H]3O)[C@H](O)[C@@H](O)[C@@H]2O)ccc1O`, the Potency entry is “inactive”.

In the case of `C=C1CCC2(OC1)OC1CC3C4CC=C5CC(O)CC(O[C@@H]6OC[C@@H](O)[C@H](O)[C@H]6O)C5(C)C4CCC3(C)C1(O)C2C` (stereo not given in full), the Potency entry was “inactive”. Regarding `CC(C)CC1(C(=O)OCc2ccc(O[C@@H]3O[C@H](CO)[C@@H](O)[C@H](O)[C@H]3O)cc2)CC(=O)OC(C(=O)O)CC(=O)OCC2OC(O1)C(OC(=O)/C=C/c1ccc(O)cc1)C(O)C2O` (stereo not given in full), the outcome was “inactive [at 9.29 µM]”.

Regarding `N#CCc1ccc(O)cc1O[C@@H]1O[C@H](CO)[C@@H](O)[C@H](O)[C@H]1O`, the Potency result was “inactive”. As for `C=Cc1cc(O)cc2nc(-c3ccc(O)c(F)c3)oc12`, the Potency result was “inactive”.

For `O=c1ccn(C2OC(CO)C(O)C2O)c(=O)[nH]1` (stereo not given), the Potency entry is “inactive”. The same measure, in the same setting: with `CO[C@@]12CC3[C@@H]([C@@H](O)[C@@H](OC(C)=O)C4[C@](C)(COC(C)=O)CCC[C@]34C)[C@@H](C)C1=CC(=O)O2` (stereo not given in full) the entry was “inactive”. On to `COc1ccc2cc(OCC3(C(=O)O)CN(C(=O)c4ccc(F)cc4)C3)ccc2c1`, for which the Potency entry was “inactive”. For the compound `CC1(C)C(O)CCC2(C)C1C(O)C=C1COC(=O)C12O` (stereo not given), the Potency entry was “inactive”. Turning to `OCCc1ccc(O[C@@H]2O[C@H](CO)[C@@H](O)[C@H](O)[C@H]2O)c(O)c1`, the Potency result is “inactive”. As for `C/C1=C2N=C(/C=C3N=C(/C(C)=C4\[N-][C@@](C)([C@@H]5N=C1[C@](C)(CCC(=O)NCC(C)OP(=O)(O)O[C@H]1[C@@H](O)[C@@H](n6cnc7cc(C)c(C)cc76)O[C@@H]1CO)[C@H]5CC(N)=O)[C@@](C)(CC(N)=O)[C@@H]4CCC(N)=O)[C@@](C)(CC(N)=O)[C@@H]\3CCC(N)=O)C(C)(C)[C@@H]/2CCC(N)=O.CC(=O)O.[Co]` (stereo not given in full), the Potency result is “inactive”.

In the case of `N[C@H](C(=O)O)[C@@H]1CC(Cl)=NO1`, the Potency is 4.11 µM (active). Still for that read-out and setting: the result for `COC(=O)C12C(=O)C(C)=C(O)C1(C)C(C)=CC1C34CCC(OC3=O)C(C)(C)C4CCC12C` (stereo not given) reads “inactive”. Regarding `COc1cc(C2c3cc(O)c(OC)cc3CC(CO)C2CO)ccc1O` (stereo not given), the Potency entry was “inactive”. As to `CC(Oc1ccccc1)C(=O)N[C@@H]1C(=O)N2[C@@H]1SC(C)(C)[C@@H]2C(=O)O` (stereo not given in full), the Potency result is “inactive”. Turning to `C=C1C(=O)O[C@H]2[C@H]1[C@@H](OC(=O)C(C)CO)C[C@@]1(C)[C@H](O)CCC(=O)[C@H]21` (stereo not given in full), the Potency result is “inactive”. As to `COc1c2c(c(C)c3c1C(=O)OC3)O[C@@]1(C)C[C@@H](O)[C@]34O[C@](OC)(CC[C@]3(C)[C@H]1C2)OC4(C)C`, the Potency entry is “inactive”.
